Shiga inhibitor = blocks Shiga toxin action in Vero cells | Vero cells, Shiga toxin protein synthesis inhibition reporter | inhibition, % at 38.7 µM | hit rate 9.2% among 290,000; in the data active = inhibition mostly above about 28%, no sharp cut-off; inactive = mostly below about 43%; also: 0% is about no effect
Lassa entry inh = Lassa virus entry inhibition; Lassa virus pseudotype entry inhibition, cell reporter; Potency, µM (highest dose often 37.9 µM), for inactives: at the highest dose activity change, negative = inhibition, actives largely listed as inhibitors; hit rate 1.2% among 300,000; calls by dose curve; tested in HEK293 cells; also: potency is read from the fitted curve at half-maximal effect; % is scaled to controls: 0 for no effect and ±100 for the full control effect; nearly all actives have a fitted effect of over 50% in size
Marburg entry inh = blocks Marburg virus binding to or entry into cells; Marburg virus pseudotyped entry inhibition, cell reporter; Potency, µM (titrated, usually from 37.8 µM), inactives show at the top dose activity change, negative = inhibition, actives largely listed as inhibitors; hit rate 1.8% among 300,000; calls by dose curve; tested in HEK293 cells; also: potency is read from the fitted curve at half-maximal effect; % is scaled to controls: 0 for no effect and ±100 for the full control effect
CHX counter = counter-screen hit for Shiga toxin inhibitors, cycloheximide | cell reporter, cycloheximide protein synthesis inhibition counterscreen | max response, % | hit rate 12% among 300,000 | AID 2314; in the data active = max response mostly above about 13%, no sharp cut-off; inactive = mostly below about 14%; also: read at 38.3 µM for the half of the compounds with a filed dose; 0% is about no effect
The depositor's hits bear a star; i = inactive; u = inconclusive; x = not tested or not shown; + = active, no number; [ ] = dose if it differs, or a comment. In the library only some 12% were active in any assay of this set; here they are far more common.

SMILES	Shiga inhibitor	Lassa entry inh	Marburg entry inh	CHX counter
COc1ccc(Nc2nc(N)nc(CSc3nc4cc(OC)ccc4s3)n2)cc1	x	-20%[46.1 µM]	-22%[46.1 µM]	x
C/C(=N/NC(=O)c1ccncc1)c1ccccc1	x	-2%	u	9
CN1C(=O)NC(c2ccccc2)C2=C1CN(c1cccc(C(F)(F)F)c1)C2=O (configuration not stated)	-13	-26%	-6%	-1
O=C(CCN1CCC(c2ccccc2)C1)c1ccc2c(c1)OCCO2 (configuration not stated)	19	x	-6%	13*
O=C1COc2ccc(C(=O)COC(=O)Cc3ccsc3)cc2N1	21	-11%	-8%[46.1 µM]	11*
CC(=O)Oc1ccc(C2=Cc3ccc(OC(C)=O)cc3OC2C)cc1 (configuration not stated)	x	6.3µM*	u	x
CCOC(=O)c1c(NC(=O)C2c3ccccc3Oc3ccccc32)sc(C)c1CC	x	-15%[46.1 µM]	-1%[46.1 µM]	x
COc1cc(O)ccc1C(=O)CCc1ccc(O)cc1	16	u	7%	12*
COc1ccc(Cn2c(SCC#N)nc3ccc(N4CCOCC4)cc3c2=O)cc1	124*	-16%	-14%[46.1 µM]	58*
CC(=O)Nc1ccc(S(=O)(=O)Nc2nc3ccccc3nc2Sc2nncn2C)cc1	117*	u	-1%	26*
CC(C)(C)c1cc(C(=O)NC2CC2)n(Cc2ccc(F)cc2)n1	23	u	u	-4
O=C(CCN1C(=O)c2ccccc2C1=O)Nc1ccc(-c2cn3ccsc3n2)cc1	52*	u	-36%	33*
COc1cc2c(cc1OC)C(Nc1ccccc1)=NC(C)(C)C2	-13	-19%	-11%	-1
Cc1cc2oc(=O)cc(-c3ccccc3)c2c(C)c1-c1ccc(O)cc1	i	x	x	2
CC(C)Sc1cc(Cl)nc(NC(=O)Nc2ccccc2)n1	50	x	x	29*
COc1ccc(CC(=O)Nc2ccc3c(c2)CCC3)cc1	4	0%	15%	16
CC(C)COP(=O)(CNC(=O)CN1C(=O)c2ccccc2S1(=O)=O)OCC(C)C	5	1%	-2%	-2
CCOc1ccc(N2C(=O)C(Cl)=C(Nc3ccccc3O)C2=O)cc1	97*	8%	0%	37*
O=C(CNC(=O)c1cccc(OC(F)F)c1)OCC(=O)c1ccccc1	-7	14%[46.1 µM]	18%[46.1 µM]	10
COc1ccc(/C(N)=N/OC(=O)c2cccs2)cc1OC	8	-28%	u	2
COc1ccc(-c2cc(C(=O)OCC(=O)c3c(N)n(C)c(=O)n(C)c3=O)c3ccccc3n2)cc1	3	12%[46.1 µM]	-4%[46.1 µM]	-2
O=C(COc1ccc(Cl)cc1Cl)N/N=C/c1ccc(OC2OC(CO)C(O)C(O)C2O)cc1 (configuration not stated)	4	x	x	3
C/C(=N\NC(=O)c1nn(C)c(C)c1Br)c1cccc(NC(=O)c2ccc(F)cc2)c1	+	1%	u	72*
NC(=O)CSc1nnc(-c2ccc3c(c2)OCO3)o1	75*	-21%	u	28*
O=C(CSc1nc2ccccc2c(=O)[nH]1)Nc1ccc(N2CCOCC2)c(Cl)c1	-6	x	-10%[46.1 µM]	-3
SMILES	Shiga inhibitor	Lassa entry inh	Marburg entry inh	CHX counter
O=C(Nc1ccc(Br)cc1)c1cccc(S(=O)(=O)Nc2ccc(Br)cc2)c1	-4	x	x	-8
O=C(C[n+]1ccccc1)Nc1nc2ccccc2s1	29	u	20%	21*
Clc1ccc(-n2ncc3c(NC4CCCC4)ncnc32)cc1	x	5%[46.1 µM]	x	x
CCc1ccc(NC(=O)c2ccc(F)c(S(=O)(=O)N(CC)c3ccccc3)c2)cc1	2	u	u	14*
CCSc1ccc(-c2ccc(C)cc2)nn1	65*	u	u	28*
N/C(=N\OC(=O)Cc1cccs1)c1ccc(Br)cc1	81*	14%	u	50*
c1ccc2c(c1)Cn1nc(Cc3nc4c(s3)CCCC4)nc1-2	74*	10%	5%	35*
Cc1ccc(NC(=O)COCc2cc(-c3cccs3)on2)cc1Cl	x	-2%[46.1 µM]	x	x
c1ccc(CSc2nnc(-c3ccncc3)o2)cc1	85*	16%	u	35*
CCCn1cnc2cc(NCc3ccccc3O)ccc21	113*	x	x	39*
COCCCNc1oc(-c2ccccc2Cl)nc1C#N	52	x	x	15*
CN(C)c1ccc(C(=O)OCC(=O)N2CCCCCC2)cc1	106*	-8%[46.1 µM]	u	36*
CC(C)(C)c1ccc(C(=O)Nc2ccc(CN3CCS(=O)(=O)CC3)cc2)cc1	36	u	u	17*
O=C(/C=C/c1ccccc1[N+](=O)[O-])NC1CCCC1	70*	10%	u	19*
Cc1csc(SCC(=O)Nc2ccccc2)n1	66*	21%[46.1 µM]	23%[46.1 µM]	11*
O=S(=O)(CC(CN1CCCC1)N1CCCC1)c1ccc2ccccc2c1 (configuration not stated)	3	10µM*	18µM*	2
Cn1c(=O)oc2cc(S(=O)(=O)CCC(=O)N3CCN(c4cccc(Cl)c4)CC3)ccc21	x	10%[46.1 µM]	x	x
O=C(NCc1ccc(C(=O)O)cc1)OCc1ccccc1	-3	-23%	-2%[46.1 µM]	-1
O=C(c1cnn(C(=O)c2ccccc2)c1)c1ccccc1O	31	6%	u	14
CCn1c2ccccc2c2nc3ccccc3nc21	0	u	25%	9
N/C(=N\O)c1ccc(N2CCN(c3ncccc3C(F)(F)F)CC2)nc1	73*	8%	u	39*
COc1ccc(CNC(=O)C2Cc3cc(S(=O)(=O)N4CCCC4)ccc3N2C(C)=O)c(OC)c1 (configuration not stated)	-10	9%[46.1 µM]	0%[46.1 µM]	1
CCOc1ccc(CNC2CCCCCCC2)cc1OC	-15	x	x	-3
CCc1ccc(OCC(=O)Nc2ccc(-c3nc4ncccc4o3)cc2)cc1	x	0%[46.1 µM]	x	x
CCCCOCC1CN(CCCC)S(=O)(=O)c2c(Oc3ccc(SC)c(C)c3)cccc2O1 (configuration not stated)	x	-16%[46.1 µM]	x	x
SMILES	Shiga inhibitor	Lassa entry inh	Marburg entry inh	CHX counter
Nc1nc(N2CCN(C(=O)c3ccco3)CC2)nc2ccccc12	67*	26%	16%	28*
Cc1ccc2oc(-c3ccc(NC(=O)c4ccc5c(c4)OCO5)cc3)nc2c1	58*	7%	2%	37*
CC(C)Oc1ccc(C(=O)Nc2ccc(N3CCN(C(=O)c4ccco4)CC3)cc2)cc1	-10	u	-2%[46.1 µM]	-3
COC(C[C@@H]1O[C@@H]1[C@H](O)[C@@H](C)OCc1ccccc1)OC	-3	x	x	-4
C/C(=N/NC(=O)c1ccc2c(c1)OCO2)c1ccc(NC(=O)C(F)(F)F)cc1	36*	u	-5%	41*
CN(C)S(=O)(=O)N1CCCC(C(=O)c2ccc(-c3ccccc3)c(F)c2)C1 (configuration not stated)	35*	u	u	15*
COc1ccccc1/C=C/C=C1\Oc2c(ccc(O)c2CN(C)C)C1=O	29	x	x	13*
C/C(=N\NC(=S)NCc1ccccc1)c1ccccc1F	46*	u	u	23
NC(=O)C1CCN(C(=O)COc2ccc3ccccc3c2Br)CC1	13	4%	22%	6
CCCNCc1cc(OC)c(OCc2ccccc2)cc1Br	29	-18%[46.1 µM]	11µM*	5
CCC(=O)n1nc(-c2ccc(OC)cc2)nc1SC	42*	u	14%	30*
O=C1CCC/C(=N/Nc2ccc(Cl)cc2)C1	67*	x	x	29*
Cc1ccc(C(=O)OCC(=O)NC2CCCCC2)s1	95*	-5%	1%[46.1 µM]	34*
O=C(Nc1ccc(N2CCCCCC2)cc1)c1ccccc1Cl	53*	-25%[46.1 µM]	u	34*
